Results published in PubChem BioAssay AID1159580 (chemical genetic matrix, 2015).
Several values for one entry are separate records, joined by “and”; a condition that tells them apart may be missing. Equal entries are not always repeated. About 2,000 (36%) of roughly 5,500 compounds were called active. About 18% were inconclusive and are not listed. Rule as the data show it: active = normalized growth mostly below about 0.91 (no sharp cut-off); inconclusive = no clear call, values can overlap the other calls; inactive = mostly above about 0.92. This is one part of the list. The source holds several records for some structures; these can differ, active in one and inactive in another.

Assay: chemical genetic growth profiling, strain panel (AID 1159580);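 also: tested at 20 µM; growth read once vehicle control cultures reached saturation at 30 °C; 1 = growth at the plate median or of vehicle wells; lower values mean less growth of the strain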
Details: growth OD
[1] = S. cerevisiae deletion strains, locus YAL013W, strain DEP1, stronger effect = lower value
[2] = S. cerevisiae deletion strains, locus YAL040C, strain CLN3, stronger effect = lower value
[3] = S. cerevisiae deletion strains, locus YCL061C, strain MRC1 (second series), stronger effect = lower value
[4] = S. cerevisiae deletion strains, locus YDR363W, strain ESC2, stronger effect = lower value
[5] = S. cerevisiae deletion strains, locus YER002W, strain NOP16, stronger effect = lower value
[6] = S. cerevisiae deletion strains, locus YGR078C, strain PAC10, stronger effect = lower value
[7] = S. cerevisiae deletion strains, locus YMR263W, strain SAP30, stronger effect = lower value
[8] = S. cerevisiae deletion strains, locus YMR307W, strain GAS1, stronger effect = lower value
[9] = S. cerevisiae deletion strains, locus YNL153C, strain GIM3, stronger effect = lower value
[10] = S. cerevisiae deletion strains, locus YNL175C, strain NOP13, stronger effect = lower value
[11] = S. cerevisiae deletion strains, locus YNL197C, strain WHI3, stronger effect = lower value
[12] = S. cerevisiae deletion strains, locus YNL224C, strain SQS1, stronger effect = lower value
[13] = S. cerevisiae deletion strains, locus YNL322C, strain KRE1, stronger effect = lower value
[14] = S. cerevisiae deletion strains, locus YOR083W, strain WHI5 (second series), stronger effect = lower value
[15] = S. cerevisiae deletion strains, locus YPL055C, strain LGE1, stronger effect = lower value

Measured: normalized growth

COC(=O)c1c(-c2cc(OC)c(OC)c(OC)c2)c2ccnc(OCc3ncccn3)c2c(=O)n1Cc1ccnc(C)c1
inactive: [1] 1 | [2] 0.889 | [3] 1.01 | [4] 1.01 | [5] 1 | [6] 1.01 | [7] 1.01 | [8] 1.01 | [9] 1.01 | [10] 1 | [11] 0.989 | [12] 0.993 | [13] 1.01 | [14] 0.999 | [15] 1.01

Cc1cc(O)c2c(c1)C(=O)c1cc(O)cc(O)c1C2=O
0.998 (inactive) and 0.795 (active): S. cerevisiae deletion strains, locus YJR075W, strain HOC1, stronger effect = lower value
inactive: S. cerevisiae deletion strains, locus YBR021W, strain FUR4, stronger effect = lower value 0.914 | S. cerevisiae deletion strains, locus YBR229C, strain ROT2, stronger effect = lower value 0.923 | [3] 0.986 | [4] 1.02 | S. cerevisiae deletion strains, locus YIL073C, strain SPO22, stronger effect = lower value 0.959 | S. cerevisiae deletion strains, locus YOL012C, strain htz1 0.486 | S. cerevisiae deletion strains, locus YPL241C, strain CIN2, stronger effect = lower value 0.986
0.968 (inactive) and 0.787 (active): [7]
active: [1] 0.868 | [2] 0.749 | S. cerevisiae deletion strains, locus YCL029C, strain bik1, stronger effect = lower value 0.734 | S. cerevisiae deletion strains, locus YDL035C, strain GPR1, stronger effect = lower value 0.699 | S. cerevisiae deletion strains, locus YDL074C, strain BRE1, stronger effect = lower value 0.56 | S. cerevisiae deletion strains, locus YDL101C, strain DUN1, stronger effect = lower value 0.732 | S. cerevisiae deletion strains, locus YDL134C, strain PPH21, stronger effect = lower value 0.783 | S. cerevisiae deletion strains, locus YDL185W, strain tfp1, stronger effect = lower value 0.795 | S. cerevisiae deletion strains, locus YDL192W, strain arf1, stronger effect = lower value 0.393 | S. cerevisiae deletion strains, locus YDR101C, strain arx1, stronger effect = lower value 0.584 | S. cerevisiae deletion strains, locus YDR162C, strain NBP2, stronger effect = lower value 0.483 | S. cerevisiae deletion strains, locus YDR318W, strain mcm21, stronger effect = lower value 0.712 | S. cerevisiae deletion strains, locus YDR388W, stronger effect = lower value 0.471 | S. cerevisiae deletion strains, locus YDR502C, strain sam2, stronger effect = lower value 0.56 | S. cerevisiae deletion strains, locus YEL061C, strain CIN8, stronger effect = lower value 0.745 | [5] 0.749 | S. cerevisiae deletion strains, locus YER110C, stronger effect = lower value 0.671 | S. cerevisiae deletion strains, locus YER155C, strain BEM2, stronger effect = lower value 0.716 | S. cerevisiae deletion strains, locus YER167W, strain BCK2, stronger effect = lower value 0.674 | S. cerevisiae deletion strains, locus YGL078C, strain dbp3, stronger effect = lower value 0.789 | S. cerevisiae deletion strains, locus YGL086W, strain mad1, stronger effect = lower value 0.645 | S. cerevisiae deletion strains, locus YGL248W, strain PDE1, stronger effect = lower value 0.853 | [6] 0.723 | S. cerevisiae deletion strains, locus YGR135W, strain pre9, stronger effect = lower value 0.741 | S. cerevisiae deletion strains, locus YGR229C, strain SMI1, stronger effect = lower value 0.338 | S. cerevisiae deletion strains, locus YGR252W, strain gcn5, stronger effect = lower value 0.415 | S. cerevisiae deletion strains, locus YHR030C, strain SLT2, stronger effect = lower value 0.629 | S. cerevisiae deletion strains, locus YHR079C, strain IRE1 (second series), stronger effect = lower value 0.854 | S. cerevisiae deletion strains, locus YHR094C, strain hxt1, stronger effect = lower value 0.673 | S. cerevisiae deletion strains, locus YHR129C, strain ARP1, stronger effect = lower value 0.705 | S. cerevisiae deletion strains, locus YHR200W, strain rpn10, stronger effect = lower value 0.75 | S. cerevisiae deletion strains, locus YIL066C, strain RNR3, stronger effect = lower value 0.688 | S. cerevisiae deletion strains, locus YIL125W, strain kgd1, stronger effect = lower value 0.842 | S. cerevisiae deletion strains, locus YIR030C, strain dcg1, stronger effect = lower value 0.635 | S. cerevisiae deletion strains, locus YJL095W, strain BCK1, stronger effect = lower value 0.475 | S. cerevisiae deletion strains, locus YJL134W, strain LCB3, stronger effect = lower value 0.907 | S. cerevisiae deletion strains, locus YJL168C, strain set2, stronger effect = lower value 0.818 | S. cerevisiae deletion strains, locus YJL187C, strain SWE1 (second series), stronger effect = lower value 0.69 | S. cerevisiae deletion strains, locus YJR043C, strain POL32, stronger effect = lower value 0.708 | S. cerevisiae deletion strains, locus YKL009W, strain mrt4, stronger effect = lower value 0.753 | S. cerevisiae deletion strains, locus YKL068W, stronger effect = lower value 0.857 | S. cerevisiae deletion strains, locus YKL085W, strain MDH1 (second series), stronger effect = lower value 0.795 | S. cerevisiae deletion strains, locus YKL085W, strain MDH1, stronger effect = lower value 0.795 | S. cerevisiae deletion strains, locus YKL190W, strain CNB1, stronger effect = lower value 0.823 | S. cerevisiae deletion strains, locus YKR001C, strain vps1, stronger effect = lower value 0.309 | S. cerevisiae deletion strains, locus YLR039C, strain RIC1, stronger effect = lower value 0.313 | S. cerevisiae deletion strains, locus YLR058C, strain SHM2, stronger effect = lower value 0.834 | S. cerevisiae deletion strains, locus YLR102C, strain apc9, stronger effect = lower value 0.837 | S. cerevisiae deletion strains, locus YLR262C, strain YPT6, stronger effect = lower value 0.383 | S. cerevisiae deletion strains, locus YLR268W, strain sec22, stronger effect = lower value 0.474 | S. cerevisiae deletion strains, locus YLR330W, strain CHS5, stronger effect = lower value 0.708 | S. cerevisiae deletion strains, locus YLR342W, strain FKS1 (second series), stronger effect = lower value 0.553 | S. cerevisiae deletion strains, locus YLR371W, strain rom2, stronger effect = lower value 0.612 | S. cerevisiae deletion strains, locus YLR418C, strain cdc73, stronger effect = lower value 0.324 | S. cerevisiae deletion strains, locus YML016C, strain PPZ1, stronger effect = lower value 0.916 | S. cerevisiae deletion strains, locus YML032C, strain rad52, stronger effect = lower value 0.6 | S. cerevisiae deletion strains, locus YML124C, strain tub3, stronger effect = lower value 0.724 | S. cerevisiae deletion strains, locus YMR078C, strain ctf18, stronger effect = lower value 0.776 | S. cerevisiae deletion strains, locus YMR223W, strain ubp8, stronger effect = lower value 0.643 | [8] 0.8 and 0.335 | S. cerevisiae deletion strains, locus YNL067W, strain RPL9B, stronger effect = lower value 0.782 | S. cerevisiae deletion strains, locus YNL128W, strain TEP1, stronger effect = lower value 0.713 | [9] 0.439 and 0.847 | [10] 0.732 | [11] 0.727 | [12] 0.861 | S. cerevisiae deletion strains, locus YNL233W, strain BNI4, stronger effect = lower value 0.63 | S. cerevisiae deletion strains, locus YNL250W, strain rad50, stronger effect = lower value 0.73 | S. cerevisiae deletion strains, locus YNL271C, strain bni1, stronger effect = lower value 0.782 | S. cerevisiae deletion strains, locus YNL298W, strain CLA4, stronger effect = lower value 0.716 | S. cerevisiae deletion strains, locus YNL307C, strain MCK1, stronger effect = lower value 0.59 | [13] 0.832 | S. cerevisiae deletion strains, locus YNR052C, strain pop2, stronger effect = lower value 0.218 | S. cerevisiae deletion strains, locus YOL147C, strain pex11, stronger effect = lower value 0.402 | S. cerevisiae deletion strains, locus YOR061W, strain CKA2, stronger effect = lower value 0.834 | S. cerevisiae deletion strains, locus YOR069W, strain VPS5, stronger effect = lower value 0.796 | [14] 0.422 | S. cerevisiae deletion strains, locus YOR136W, strain idh2, stronger effect = lower value 0.661 | S. cerevisiae deletion strains, locus YOR144C, strain elg1, stronger effect = lower value 0.759 | S. cerevisiae deletion strains, locus YOR184W, strain ser1, stronger effect = lower value 0.299 | S. cerevisiae deletion strains, locus YOR316C, strain cot1, stronger effect = lower value 0.83 | [15] 0.556 | S. cerevisiae deletion strains, locus YPR119W, strain clb2, stronger effect = lower value 0.808 | S. cerevisiae deletion strains, locus YPR141C, strain kar3, stronger effect = lower value 0.868 | S. cerevisiae deletion strains, locus YPR163C, strain tif3, stronger effect = lower value 0.403 | S. cerevisiae deletion strains, locus YPR167C, strain met16, stronger effect = lower value 0.708 | S. cerevisiae deletion strains, strain wtn01, stronger effect = lower value 0.608 | S. cerevisiae strains, strain wild type, stronger effect = lower value 0.715
